The text below walks through data of PubChem BioAssay AID720630 (Broad Institute, 2013).

A short description of this assay: HUVEC apoptotic caspase activation, HRAS target ID – cell-based, multiple timepoints, luminescence, dry powder, mechanism study for HRAS target identification, dose response (AID 720630). The settings on record: HUVEC apoptosis, caspase-3/7 luminescence; for caspase activation: at 35 µM (top of the series).
[1] abbreviates: measured here: max caspase activation timepoint 1, at 0.001 µM, test 1, stronger effect = higher value.

Results filed as inconclusive are left out. Calls of active or inactive are those of the source. No rule for the calls is given here.

Take `Cc1onc(C(=O)N2CCN(C(c3ccc(Cl)cc3)c3ccc(Cl)cc3)CC2)c1[N+](=O)[O-]`: the caspase activation was -6.38% (inactive). In addition, the max activity under setting [1] was -21.9%. Further, where the note is “measured here: max caspase activation timepoint 2, at 1 µM, test 2, stronger effect = higher value”, the max activity is -18.4%. In addition, the max activity (measured here: max caspase activation timepoint 3, at 0.008 µM, test 3, stronger effect = higher value) is -32.1%.
Take `CCC(=O)N(c1ccc(OC)c(Cl)c1)C(C(=O)NCCc1ccccc1)c1cccs1` (stereo not drawn): the caspase activation is 8.9% (inactive). Moreover, the max activity under setting [1] is -18.6%. Moreover, the max activity (measured here: max caspase activation timepoint 2, at 16 µM, test 2, stronger effect = higher value) is -23.7%. For the same compound, where the note is “measured here: max caspase activation timepoint 3, at 4.2 µM, test 3, stronger effect = higher value”, the max activity was -13.9%.
